# Measurements: the supplement of paper PMC8728848
# This excerpt belongs to a sample that is enriched for the strongest signals.
# B1: SspB A3vp1 (Streptococcus gordonii), Q54186 (protein)
# chain: MTNEADYQAKLAAYQTELARVQKANADAKATYEKAVEDNKAKNAAIKAENEEIKQRNAVAKTDYEAKLAKYEADLAKYKKEFAAYTAALAEAESKKKQDGYLSEPRSQSLNFKSEPNAIRTIDSSVHQYGQQELDALVKSWGISPTNPDRKKSRAYSYFNAINSNNTYAKLVLEKDKPVDVTYTGLKNSSFNGKKISKVVYTYTLKETGFNDGTKMTMFASSDPTVTAWYNDYFTSTNINVKVKFYDEEGQLMNLTGGLVNFSSLNRGNGSGAIDKDAIESVRNFNGRYIPISGSSIKIHENNSAYADSSNAEKSLGARWNTSEWDTTSSPNNWYGAIVGEITQSEISFNMASSKSGNIWFAFNSNINAIGVPTKPVAPTAPTQPMYETEKPLEPAPVAPSYENEPTPPVKTPDQPEPSKPAAALEHHHHHH
# Key:
# Assay in all cases: glycan array binding signal (z-score within array); higher = stronger binding
# Conditions in all cases: glycan notation: IUPAC condensed, linker removed
# [1] = target: Gal3S(b1-3)GalNAc
# How it was run: (§1)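 Glycan array data were curated from 3228 arrays in the Consortium for Functional Glycomics database and kept only where the protein sequence was available. Glycan names were converted to IUPAC-condensed notation, and columns mapping to the same glycan were averaged. The binding signal is a within-array Z-score, averaged across arrays of the same protein sequence at different concentrations or buffers and across linkers. Negative Z-scores can be read as non-binding.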
# [2] = target: Gal3S6S(b1-4)GlcNAc
# How it was run: as §1
# [3] = target: Gal4S(b1-4)GlcNAc
# How it was run: as §1
# [4] = target: Gal6S(b1-4)GlcNAc
# How it was run: as §1
# [5] = target: GalNAc(b1-3)Gal
# How it was run: as §1
# [6] = target: GalNAc(b1-3)Gal(a1-6)Gal(b1-4)Glc
# How it was run: as §1
# [7] = target: GalNAc6S(b1-4)GlcNAc
# How it was run: as §1
# [8] = target: Glc(a1-4)Glc(a1-4)Glc(a1-4)Glc
# How it was run: as §1
# [9] = target: GlcA3S(b1-3)Gal(b1-4)GlcNAc(b1-2)Man
# How it was run: as §1
# [10] = target: GlcNAc(a1-3)Gal(b1-4)GlcNAc
# How it was run: as §1
# [11] = target: GlcNAc(a1-4)Gal(b1-4)GlcNAc
# How it was run: as §1
# [12] = target: GlcNAc(b1-2)[GlcNAc(b1-6)]Man(a1-6)[GlcNAc(b1-4)][GlcNAc(b1-2)Man(a1-3)]Man(b1-4)GlcNAc(b1-4)GlcNAc
# How it was run: as §1
# [13] = target: GlcNAc(b1-3)Fuc
# How it was run: as §1
# [14] = target: GlcNAc(b1-3)Gal(b1-4)GlcNAc(b1-3)Gal(b1-4)GlcNAc(b1-2)Man(a1-3)[GlcNAc(b1-3)Gal(b1-4)GlcNAc(b1-3)Gal(b1-4)GlcNAc(b1-2)Man(a1-6)]Man(b1-4)GlcNAc(b1-4)[Fuc(a1-6)]GlcNAc
# How it was run: as §1
# [15] = target: GlcNAc(b1-3)Gal(b1-4)GlcNAc(b1-3)Gal(b1-4)GlcNAc(b1-3)Gal(b1-4)GlcNAc(b1-2)[GlcNAc(b1-3)Gal(b1-4)GlcNAc(b1-3)Gal(b1-4)GlcNAc(b1-3)Gal(b1-4)GlcNAc(b1-6)]Man(a1-6)[GlcNAc(b1-3)Gal(b1-4)GlcNAc(b1-3)Gal(b1-4)GlcNAc(b1-3)Gal(b1-4)GlcNAc(b1-2)Man(a1-3)]Man(b1-4)GlcNAc(b1-4)[Fuc(a1-6)]GlcNAc
# How it was run: as §1
# [16] = target: Kdn(a2-3)Gal(b1-3)GlcNAc
# How it was run: as §1
# [17] = target: Man(a1-2)Man(a1-3)[Man(a1-2)Man(a1-6)]Man
# How it was run: as §1
# [18] = target: Neu5Ac(a2-3)Gal
# How it was run: as §1
# [19] = target: Neu5Ac(a2-3)Gal(b1-3)GalNAc6S
# How it was run: as §1
# [20] = target: Neu5Ac(a2-3)Gal(b1-4)GlcNAc(b1-2)Man
# How it was run: as §1
# [21] = target: Neu5Ac(a2-3)Gal(b1-4)GlcNAc(b1-3)Gal
# How it was run: as §1
# [22] = target: Neu5Ac(a2-3)Gal(b1-4)GlcNAc(b1-3)Gal(b1-4)GlcNAc(b1-2)Man(a1-3)[Neu5Ac(a2-3)Gal(b1-4)GlcNAc(b1-3)Gal(b1-4)GlcNAc(b1-2)Man(a1-6)]Man(b1-4)GlcNAc(b1-4)GlcNAc
# How it was run: as §1
# [23] = target: Neu5Ac(a2-3)Gal(b1-4)GlcNAc(b1-3)GalNAc
# How it was run: as §1
# [24] = target: Neu5Ac(a2-3)Gal(b1-4)GlcNAc6S
# How it was run: as §1
# [25] = target: Neu5Ac(a2-3)Gal(b1-4)[Fuc(a1-3)]GlcNAc(b1-6)[Neu5Ac(a2-3)Gal(b1-3)]GalNAc
# How it was run: as §1
# [26] = target: Neu5Ac(a2-6)Gal(b1-4)GlcNAc(b1-3)Gal(b1-4)GlcNAc(b1-3)Gal(b1-4)GlcNAc(b1-2)Man(a1-3)[Neu5Ac(a2-6)Gal(b1-4)GlcNAc(b1-3)Gal(b1-4)GlcNAc(b1-3)Gal(b1-4)GlcNAc(b1-2)Man(a1-6)]GalNAc
# How it was run: as §1
# [27] = target: Neu5Ac(a2-6)Gal(b1-4)GlcNAc6S
# How it was run: as §1
# [28] = target: Neu5Ac(a2-8)Neu5Ac
# How it was run: as §1
# [29] = target: Neu5Ac(a2-8)Neu5Ac(a2-3)Gal(b1-4)GlcNAc
# How it was run: as §1
# [30] = target: Neu5Ac(a2-8)Neu5Ac(a2-3)[GalNAc(b1-4)]Gal(b1-4)Glc
# How it was run: as §1
binder,measurement,setting,value
B1,glycan array binding signal (z-score),[1],0.06
same,glycan array binding signal (z-score),[2],-0.52
same,glycan array binding signal (z-score),[3],0.061
same,glycan array binding signal (z-score),[4],-0.624
same,glycan array binding signal (z-score),[5],0.001
same,glycan array binding signal (z-score),[6],0.652
same,glycan array binding signal (z-score),[7],-0.623
same,glycan array binding signal (z-score),[8],-0.964
same,glycan array binding signal (z-score),[9],-1.19
same,glycan array binding signal (z-score),[10],-0.25
same,glycan array binding signal (z-score),[11],-0.84
same,glycan array binding signal (z-score),[12],-0.233
same,glycan array binding signal (z-score),[13],-0.426
same,glycan array binding signal (z-score),[14],1.62
same,glycan array binding signal (z-score),[15],-0.133
same,glycan array binding signal (z-score),[16],-0.933
same,glycan array binding signal (z-score),[17],-0.889
same,glycan array binding signal (z-score),[18],-0.167
same,glycan array binding signal (z-score),[19],-0.287
same,glycan array binding signal (z-score),[20],1.88
same,glycan array binding signal (z-score),[21],-0.803
same,glycan array binding signal (z-score),[22],3.69
same,glycan array binding signal (z-score),[23],-0.47
same,glycan array binding signal (z-score),[24],-0.678
same,glycan array binding signal (z-score),[25],5.21
same,glycan array binding signal (z-score),[26],1.36
same,glycan array binding signal (z-score),[27],-0.165
same,glycan array binding signal (z-score),[28],-0.582
same,glycan array binding signal (z-score),[29],-1.25
same,glycan array binding signal (z-score),[30],-0.166
